Results published in the supplement of paper PMC12819154, “High-throughput peptide-centric local stability assay extends protein–ligand identification to membrane proteins, tissues and bacteria” (Nature Structural & Molecular Biology, 2025).

Compound: CN[C@@H]1C[C@H]2O[C@@](C)([C@@H]1OC)n1c3ccccc3c3c4c(c5c6ccccc6n2c5c31)C(=O)NC4 [staurosporine]
Experiment: log2 fold change of tryptic peptide abundance, ligand vs vehicle (limited proteolysis) (log2 ratio); higher = more trypsin-susceptible (destabilized)
Details: ligand concentration: 20 uM; sample: mouse liver crude lysate; replicate design: treated separately

UniProt Q9CQE1, sequence (Q9CQE1 whole entry): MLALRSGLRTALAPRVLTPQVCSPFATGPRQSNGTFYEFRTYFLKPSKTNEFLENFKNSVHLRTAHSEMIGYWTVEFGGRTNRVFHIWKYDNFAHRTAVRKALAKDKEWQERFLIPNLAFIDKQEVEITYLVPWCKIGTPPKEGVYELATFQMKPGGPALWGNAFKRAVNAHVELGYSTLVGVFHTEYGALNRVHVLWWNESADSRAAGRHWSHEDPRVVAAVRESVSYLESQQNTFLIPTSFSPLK
UniProt P41216, sequence (P41216 whole entry): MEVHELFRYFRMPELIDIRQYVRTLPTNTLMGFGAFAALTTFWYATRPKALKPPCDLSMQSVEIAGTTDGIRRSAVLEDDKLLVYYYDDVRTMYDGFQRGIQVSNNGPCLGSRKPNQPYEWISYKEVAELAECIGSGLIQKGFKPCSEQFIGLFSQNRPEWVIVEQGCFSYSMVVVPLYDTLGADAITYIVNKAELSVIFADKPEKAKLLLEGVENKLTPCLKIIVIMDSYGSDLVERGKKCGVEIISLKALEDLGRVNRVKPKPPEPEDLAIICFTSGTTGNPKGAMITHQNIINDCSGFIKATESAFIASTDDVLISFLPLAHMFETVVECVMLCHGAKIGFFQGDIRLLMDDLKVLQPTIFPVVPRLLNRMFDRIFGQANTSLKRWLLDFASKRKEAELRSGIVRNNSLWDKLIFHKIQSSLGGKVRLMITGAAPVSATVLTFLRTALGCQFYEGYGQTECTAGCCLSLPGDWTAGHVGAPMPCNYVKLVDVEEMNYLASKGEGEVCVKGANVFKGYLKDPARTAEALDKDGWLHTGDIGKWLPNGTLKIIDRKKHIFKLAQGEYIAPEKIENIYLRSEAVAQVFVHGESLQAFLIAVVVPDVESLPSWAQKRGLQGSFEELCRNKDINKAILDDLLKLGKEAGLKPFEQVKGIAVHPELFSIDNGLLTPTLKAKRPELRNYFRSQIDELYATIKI
UniProt Q64464, sequence (Q64464 whole entry): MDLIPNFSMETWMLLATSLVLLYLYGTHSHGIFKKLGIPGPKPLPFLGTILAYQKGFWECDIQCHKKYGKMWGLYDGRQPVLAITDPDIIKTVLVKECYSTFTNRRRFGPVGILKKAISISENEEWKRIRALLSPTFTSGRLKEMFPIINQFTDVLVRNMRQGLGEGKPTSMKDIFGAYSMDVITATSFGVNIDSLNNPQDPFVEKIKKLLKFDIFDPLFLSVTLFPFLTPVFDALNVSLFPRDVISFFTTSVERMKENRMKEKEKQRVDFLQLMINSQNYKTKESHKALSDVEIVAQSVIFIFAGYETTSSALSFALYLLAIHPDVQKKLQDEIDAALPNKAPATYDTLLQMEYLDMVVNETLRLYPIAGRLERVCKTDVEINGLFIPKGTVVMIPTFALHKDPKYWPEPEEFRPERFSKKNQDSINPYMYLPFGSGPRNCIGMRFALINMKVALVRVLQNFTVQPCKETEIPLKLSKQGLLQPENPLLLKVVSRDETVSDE
UniProt O54785, sequence (O54785 whole entry): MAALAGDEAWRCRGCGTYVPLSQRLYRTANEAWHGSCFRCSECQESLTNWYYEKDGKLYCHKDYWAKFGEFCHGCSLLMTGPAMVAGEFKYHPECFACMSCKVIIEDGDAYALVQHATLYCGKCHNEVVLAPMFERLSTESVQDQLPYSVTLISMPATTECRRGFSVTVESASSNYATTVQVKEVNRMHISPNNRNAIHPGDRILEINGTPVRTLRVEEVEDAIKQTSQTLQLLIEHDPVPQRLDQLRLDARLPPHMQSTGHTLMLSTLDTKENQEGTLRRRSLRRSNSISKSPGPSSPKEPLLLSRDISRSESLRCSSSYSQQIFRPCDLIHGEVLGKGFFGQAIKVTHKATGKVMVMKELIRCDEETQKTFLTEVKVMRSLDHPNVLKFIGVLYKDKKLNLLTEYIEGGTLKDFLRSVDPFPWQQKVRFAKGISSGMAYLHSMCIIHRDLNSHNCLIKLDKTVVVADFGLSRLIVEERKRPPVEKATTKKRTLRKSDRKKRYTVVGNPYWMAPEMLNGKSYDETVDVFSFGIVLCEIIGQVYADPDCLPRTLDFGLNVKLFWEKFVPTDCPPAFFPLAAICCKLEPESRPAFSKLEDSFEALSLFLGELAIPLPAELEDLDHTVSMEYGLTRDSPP
UniProt Q9R257, sequence (Q9R257 whole entry): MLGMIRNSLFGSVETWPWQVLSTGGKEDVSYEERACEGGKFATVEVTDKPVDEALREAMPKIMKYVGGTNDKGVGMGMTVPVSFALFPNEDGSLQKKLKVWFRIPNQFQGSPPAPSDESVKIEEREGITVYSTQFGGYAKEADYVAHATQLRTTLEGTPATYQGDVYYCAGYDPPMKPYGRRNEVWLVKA
UniProt Q80UW5, sequence (Q80UW5 whole entry): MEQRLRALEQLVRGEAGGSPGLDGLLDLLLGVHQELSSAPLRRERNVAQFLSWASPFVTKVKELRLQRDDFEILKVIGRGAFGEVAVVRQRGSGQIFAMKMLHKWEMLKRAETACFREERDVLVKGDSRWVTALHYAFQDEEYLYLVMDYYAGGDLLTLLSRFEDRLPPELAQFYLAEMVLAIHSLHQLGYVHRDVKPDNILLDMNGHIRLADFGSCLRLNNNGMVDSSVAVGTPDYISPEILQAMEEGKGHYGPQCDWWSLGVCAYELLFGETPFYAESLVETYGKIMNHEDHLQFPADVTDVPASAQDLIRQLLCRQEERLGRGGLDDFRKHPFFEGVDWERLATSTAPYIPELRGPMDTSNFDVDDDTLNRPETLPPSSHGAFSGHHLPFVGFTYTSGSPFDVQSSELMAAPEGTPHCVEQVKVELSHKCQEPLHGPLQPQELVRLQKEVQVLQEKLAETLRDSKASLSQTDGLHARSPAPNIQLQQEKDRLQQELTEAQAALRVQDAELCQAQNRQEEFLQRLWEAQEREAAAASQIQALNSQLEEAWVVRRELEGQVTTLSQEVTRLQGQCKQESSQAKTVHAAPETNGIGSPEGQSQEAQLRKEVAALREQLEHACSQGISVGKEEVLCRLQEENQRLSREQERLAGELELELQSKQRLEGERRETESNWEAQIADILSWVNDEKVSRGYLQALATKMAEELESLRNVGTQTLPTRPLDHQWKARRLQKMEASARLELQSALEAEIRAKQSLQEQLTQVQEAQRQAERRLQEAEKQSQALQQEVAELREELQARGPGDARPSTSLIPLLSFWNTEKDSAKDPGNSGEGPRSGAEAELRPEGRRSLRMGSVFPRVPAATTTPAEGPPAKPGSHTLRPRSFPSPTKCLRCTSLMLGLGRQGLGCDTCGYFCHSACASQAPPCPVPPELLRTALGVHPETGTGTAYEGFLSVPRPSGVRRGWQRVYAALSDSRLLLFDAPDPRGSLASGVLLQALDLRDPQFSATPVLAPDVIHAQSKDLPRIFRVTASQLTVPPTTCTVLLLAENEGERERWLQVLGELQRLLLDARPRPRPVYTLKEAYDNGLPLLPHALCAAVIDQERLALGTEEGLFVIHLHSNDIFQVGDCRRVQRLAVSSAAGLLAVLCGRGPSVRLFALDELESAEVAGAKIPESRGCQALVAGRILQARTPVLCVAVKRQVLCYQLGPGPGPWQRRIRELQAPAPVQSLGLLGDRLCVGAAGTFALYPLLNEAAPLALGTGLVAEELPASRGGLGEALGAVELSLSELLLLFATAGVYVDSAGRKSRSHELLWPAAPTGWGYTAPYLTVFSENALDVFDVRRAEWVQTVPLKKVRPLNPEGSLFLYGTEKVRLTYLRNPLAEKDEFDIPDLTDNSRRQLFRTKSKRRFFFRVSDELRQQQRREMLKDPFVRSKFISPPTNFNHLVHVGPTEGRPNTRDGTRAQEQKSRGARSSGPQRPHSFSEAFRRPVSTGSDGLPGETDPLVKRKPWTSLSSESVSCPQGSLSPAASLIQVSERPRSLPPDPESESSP
UniProt Q60648, sequence (Q60648 whole entry): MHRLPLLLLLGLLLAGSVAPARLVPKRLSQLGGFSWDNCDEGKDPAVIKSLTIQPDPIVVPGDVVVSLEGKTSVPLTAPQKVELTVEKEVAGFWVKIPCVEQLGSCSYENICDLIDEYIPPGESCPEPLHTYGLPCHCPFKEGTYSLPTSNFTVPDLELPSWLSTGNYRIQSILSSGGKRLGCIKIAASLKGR
UniProt Q8C078, sequence (Q8C078 whole entry, looked up): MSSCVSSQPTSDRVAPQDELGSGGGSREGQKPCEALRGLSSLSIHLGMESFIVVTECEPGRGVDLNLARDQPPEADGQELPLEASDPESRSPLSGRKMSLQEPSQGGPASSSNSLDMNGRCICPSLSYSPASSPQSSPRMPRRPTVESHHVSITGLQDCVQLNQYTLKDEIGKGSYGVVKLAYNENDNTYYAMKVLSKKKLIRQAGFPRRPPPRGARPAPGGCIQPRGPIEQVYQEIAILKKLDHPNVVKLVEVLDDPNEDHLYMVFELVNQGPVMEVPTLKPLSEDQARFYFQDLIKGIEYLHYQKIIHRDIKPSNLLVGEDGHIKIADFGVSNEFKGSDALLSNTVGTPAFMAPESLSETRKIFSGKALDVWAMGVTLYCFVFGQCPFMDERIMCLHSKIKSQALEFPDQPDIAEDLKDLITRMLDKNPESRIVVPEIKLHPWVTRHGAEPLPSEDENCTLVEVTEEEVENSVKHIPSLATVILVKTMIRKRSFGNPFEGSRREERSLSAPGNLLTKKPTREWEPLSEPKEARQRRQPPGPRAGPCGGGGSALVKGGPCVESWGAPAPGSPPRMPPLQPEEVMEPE
UniProt Q8JZU2, sequence (Q8JZU2 whole entry): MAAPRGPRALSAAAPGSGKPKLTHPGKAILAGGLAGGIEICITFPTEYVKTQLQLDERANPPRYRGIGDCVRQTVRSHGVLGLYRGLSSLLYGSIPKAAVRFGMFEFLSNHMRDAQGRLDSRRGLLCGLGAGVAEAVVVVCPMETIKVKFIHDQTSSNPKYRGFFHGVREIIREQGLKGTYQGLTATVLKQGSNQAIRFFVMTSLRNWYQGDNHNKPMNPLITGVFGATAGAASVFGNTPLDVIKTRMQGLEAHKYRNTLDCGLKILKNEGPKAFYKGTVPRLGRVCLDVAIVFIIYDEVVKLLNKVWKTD

Row | Target | log2 fold change
1 | UniProt Q61136 (peptide sequence: LNDADPDDKFHCLR, peptide start residue: 739) | -1.19
2 | UniProt Q8JZU2 (peptide sequence: FIHDQTSSNPK, peptide start residue: 150) | 0.438
3 | UniProt P41216 (peptide sequence: WLLDFASK, peptide start residue: 389) | 0.328
4 | UniProt O54909 (peptide sequence: YLASYLKR, peptide start residue: 242) | -1.31
5 | UniProt Q62445 (peptide sequence: RFECPECSKR, peptide start residue: 704) | -1
6 | UniProt Q9CQE1 (peptide sequence: HWSHEDPR, peptide start residue: 211) | -0.522
7 | UniProt Q9EP53 (peptide sequence: SHLLQQNQR, peptide start residue: 890) | -0.636
8 | UniProt Q9JHU4 (peptide sequence: SNLPDNLK, peptide start residue: 2024) | 0.261
9 | UniProt Q9D6U8 (peptide sequence: HESLTSLNLER, peptide start residue: 130) | 0.435
10 | UniProt P09103 (peptide sequence: EADDIVNWLKK, peptide start residue: 123) | 0.314
11 | UniProt Q80UW5 (peptide sequence: GAFGEVAVVR, peptide start residue: 80) | -1.9
12 | UniProt P98154 (peptide sequence: GGDPTHFHTVNVAQPVR, peptide start residue: 89) | -1.16
13 | UniProt Q64028 (peptide sequence: PQIAQMSLYER, peptide start residue: 24) | 0.725
14 | UniProt P70451 (peptide sequence: NCLVGENNTLK, peptide start residue: 690) | -2
15 | UniProt Q8R1Z9 (peptide sequence: LSCNHVFHEFCIR, peptide start residue: 249) | 1.08
16 | UniProt Q61268 (peptide sequence: TQAWLQSSR, peptide start residue: 94) | 0.77
17 | UniProt Q63932 (peptide sequence: ISELGAGNGGVVTK, peptide start residue: 75) | -0.512
18 | UniProt Q8CIM7 (peptide sequence: GNPESSFNDKNLR, peptide start residue: 287) | -0.562
19 | UniProt O54785 (peptide sequence: GFFGQAIK, peptide start residue: 340) | -0.88

Row | Target | log2 fold change
20 | UniProt Q05421 (peptide sequence: FGPVFTLHLGQR, peptide start residue: 64) | 0.247
21 | UniProt P47802 (peptide sequence: EKYNADYDLSAR, peptide start residue: 77) | -0.346
22 | UniProt Q924L1 (peptide sequence: NLISYVVTK, peptide start residue: 55) | 0.543
23 | UniProt Q9CR62 (peptide sequence: NGLDVLLK, peptide start residue: 261) | 0.377
24 | UniProt Q9R257 (peptide sequence: FATVEVTDKPVDEALR, peptide start residue: 41) | -0.672
25 | UniProt O35945 (peptide sequence: TVAMQISQK, peptide start residue: 491) | -0.312
26 | UniProt P31532 (peptide sequence: KYFQGLLNR, peptide start residue: 81) | 0.505
27 | UniProt Q9JHU3 (peptide sequence: HVETGEIVALKK, peptide start residue: 23) | -2.31
28 | UniProt Q9Z1R3 (peptide sequence: TEGRPDMK, peptide start residue: 115) | 1.56
29 | UniProt P51881 (peptide sequence: KGTDIMYTGTLDCWRK, peptide start residue: 245) | 0.454
30 | UniProt Q8C078 (peptide sequence: DIKPSNLLVGEDGHIK, peptide start residue: 312) | -3.1
31 | UniProt Q64464 (peptide sequence: ALLSPTFTSGR, peptide start residue: 131) | -0.724
32 | UniProt Q91VJ4 (peptide sequence: DTGHVYAMK, peptide start residue: 110) | -3.23
33 | UniProt Q8VI63 (peptide sequence: ITDFEFK, peptide start residue: 35) | 0.579
34 | UniProt Q60648 (peptide sequence: IQSILSSGGK, peptide start residue: 170) | -0.484
35 | UniProt Q99PV0 (peptide sequence: VESHFDLELR, peptide start residue: 677) | 0.478
36 | UniProt Q8JZR0 (peptide sequence: GYLKDPEK, peptide start residue: 503) | 0.616
37 | UniProt Q91Y86 (peptide sequence: MLVIDASKR, peptide start residue: 301) | -1.79
38 | UniProt P62717 (peptide sequence: AHSIQIMK, peptide start residue: 121) | 0.267
